What all share (experiment): DAPPL (digital affinity profiling via proximity ligation, sequencing); 10 mM Tris-HCl pH 7.5, 50 mM NaCl, 1 mM DTT, 4% glycerol, room temperature, 30 min; GST-TFs on glutathione beads, 16-mer random dsDNA library, 0.1% formaldehyde crosslink after washing; high values mean tight binding
The target in one assay is T1, FLI1 (Homo sapiens, UniProt Q01543 1-452).
T1 sequence: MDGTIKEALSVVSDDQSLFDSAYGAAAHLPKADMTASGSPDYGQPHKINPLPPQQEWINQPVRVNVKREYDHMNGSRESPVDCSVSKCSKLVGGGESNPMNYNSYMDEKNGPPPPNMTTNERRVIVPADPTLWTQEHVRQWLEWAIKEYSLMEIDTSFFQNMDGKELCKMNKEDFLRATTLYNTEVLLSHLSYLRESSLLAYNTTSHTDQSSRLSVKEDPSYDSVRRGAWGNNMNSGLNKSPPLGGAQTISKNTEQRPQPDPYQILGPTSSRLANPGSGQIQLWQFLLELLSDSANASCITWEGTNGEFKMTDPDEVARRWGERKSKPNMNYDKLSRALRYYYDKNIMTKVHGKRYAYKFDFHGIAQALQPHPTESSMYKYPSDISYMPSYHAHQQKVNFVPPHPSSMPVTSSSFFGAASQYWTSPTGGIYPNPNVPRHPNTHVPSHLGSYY
The conditions noted are these: protein: recombinant; tags: N-terminal GST; dsDNA, one strand shown. Summed up:
(§1)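 After expression in yeast as GST fusions, human transcription factors were bound to glutathione beads, DNA-barcoded and mixed with a tag-only sample. The pools were incubated with 200 nmole of a 16-mer random double-stranded DNA library in Tris/NaCl/DTT/glycerol buffer (30 min, room temperature), washed and crosslinked with 0.1% formaldehyde. Proximity ligation with BsaI/T4 ligase ran for 1 h at 37 °C, before PCR amplification and sequencing on an Illumina NextSeq500. Binding signal is a hexamer's read frequency for a factor divided by its frequency for the tag-only sample.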

Another assay has as its target T2, ELK1 (Homo sapiens, UniProt P19419 1-428).
T2 sequence: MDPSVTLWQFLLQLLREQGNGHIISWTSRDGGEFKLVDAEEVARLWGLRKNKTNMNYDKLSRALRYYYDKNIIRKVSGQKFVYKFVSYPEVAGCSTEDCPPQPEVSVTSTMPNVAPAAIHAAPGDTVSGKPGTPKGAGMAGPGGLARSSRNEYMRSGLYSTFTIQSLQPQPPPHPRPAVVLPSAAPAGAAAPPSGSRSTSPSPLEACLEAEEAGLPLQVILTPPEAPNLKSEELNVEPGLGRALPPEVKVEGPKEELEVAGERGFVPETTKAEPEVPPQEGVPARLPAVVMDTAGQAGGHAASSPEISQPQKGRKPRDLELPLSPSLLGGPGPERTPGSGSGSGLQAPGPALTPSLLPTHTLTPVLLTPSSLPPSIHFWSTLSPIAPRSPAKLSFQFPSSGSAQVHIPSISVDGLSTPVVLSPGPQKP
The conditions noted are these: protein: recombinant; tags: N-terminal GST; dsDNA, one strand shown. Summed up:
as §1

The target in another assay is T3, GABPA (Homo sapiens, UniProt Q06546 1-454).
T3 sequence: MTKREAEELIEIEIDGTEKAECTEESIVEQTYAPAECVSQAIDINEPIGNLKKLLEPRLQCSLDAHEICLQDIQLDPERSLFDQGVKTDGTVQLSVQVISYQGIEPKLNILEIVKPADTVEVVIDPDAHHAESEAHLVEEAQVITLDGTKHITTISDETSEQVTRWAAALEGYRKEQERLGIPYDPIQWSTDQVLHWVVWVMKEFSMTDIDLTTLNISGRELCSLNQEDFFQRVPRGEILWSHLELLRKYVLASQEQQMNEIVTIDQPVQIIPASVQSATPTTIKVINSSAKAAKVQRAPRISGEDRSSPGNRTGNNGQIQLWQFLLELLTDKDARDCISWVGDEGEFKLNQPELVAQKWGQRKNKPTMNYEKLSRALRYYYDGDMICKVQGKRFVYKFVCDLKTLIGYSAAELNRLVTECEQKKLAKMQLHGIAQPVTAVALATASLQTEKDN
The conditions noted are these: protein: recombinant; tags: N-terminal GST; dsDNA, one strand shown. Summed up: as §1

The target in another assay is T4, ERG (Homo sapiens, UniProt P11308 1-479).
T4 sequence: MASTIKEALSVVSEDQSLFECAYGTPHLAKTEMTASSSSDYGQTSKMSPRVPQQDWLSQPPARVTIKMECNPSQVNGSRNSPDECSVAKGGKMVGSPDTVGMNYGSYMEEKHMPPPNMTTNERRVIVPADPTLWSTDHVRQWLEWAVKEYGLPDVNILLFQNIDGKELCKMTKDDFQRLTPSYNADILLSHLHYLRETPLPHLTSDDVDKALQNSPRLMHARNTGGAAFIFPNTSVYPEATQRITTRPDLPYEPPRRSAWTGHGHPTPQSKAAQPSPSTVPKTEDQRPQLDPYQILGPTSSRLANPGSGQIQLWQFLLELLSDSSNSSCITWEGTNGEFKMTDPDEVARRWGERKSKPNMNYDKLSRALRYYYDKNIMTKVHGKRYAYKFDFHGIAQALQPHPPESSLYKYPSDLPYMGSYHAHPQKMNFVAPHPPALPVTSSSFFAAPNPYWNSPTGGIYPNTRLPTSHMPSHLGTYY
The conditions noted are these: protein: recombinant; tags: N-terminal GST; dsDNA, one strand shown. Summed up:
as §1

The target of a further assay is ELF1 (Homo sapiens, UniProt P32519 1-619). The conditions noted are these: protein: recombinant; tags: N-terminal GST; dsDNA, one strand shown. The method in brief:
as §1

The target in the next assay is T5, EHF (Homo sapiens, UniProt Q9NZC4 1-300).
T5 sequence: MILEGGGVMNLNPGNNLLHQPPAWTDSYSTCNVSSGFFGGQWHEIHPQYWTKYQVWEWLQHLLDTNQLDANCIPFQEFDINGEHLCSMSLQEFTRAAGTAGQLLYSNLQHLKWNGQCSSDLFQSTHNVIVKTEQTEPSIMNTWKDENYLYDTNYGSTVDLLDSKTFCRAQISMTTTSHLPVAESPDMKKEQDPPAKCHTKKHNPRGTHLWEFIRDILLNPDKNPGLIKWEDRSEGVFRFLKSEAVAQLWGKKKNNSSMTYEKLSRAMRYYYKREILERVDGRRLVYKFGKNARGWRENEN
The conditions noted are these: protein: recombinant; tags: N-terminal GST; dsDNA, one strand shown. Summed up: as §1

In another assay the target is SPI1 (Homo sapiens, UniProt P17947 1-270). The conditions noted are these: protein: recombinant; tags: N-terminal GST; dsDNA, one strand shown. Summed up: as §1
Another assay concerns the target SPIB (Homo sapiens, UniProt Q01892 1-262). The conditions noted are these: protein: recombinant; tags: N-terminal GST; dsDNA, one strand shown. Summed up: as §1
The next assay has as its target T6, ELK3 (Homo sapiens, UniProt P41970 1-407).
T6 sequence: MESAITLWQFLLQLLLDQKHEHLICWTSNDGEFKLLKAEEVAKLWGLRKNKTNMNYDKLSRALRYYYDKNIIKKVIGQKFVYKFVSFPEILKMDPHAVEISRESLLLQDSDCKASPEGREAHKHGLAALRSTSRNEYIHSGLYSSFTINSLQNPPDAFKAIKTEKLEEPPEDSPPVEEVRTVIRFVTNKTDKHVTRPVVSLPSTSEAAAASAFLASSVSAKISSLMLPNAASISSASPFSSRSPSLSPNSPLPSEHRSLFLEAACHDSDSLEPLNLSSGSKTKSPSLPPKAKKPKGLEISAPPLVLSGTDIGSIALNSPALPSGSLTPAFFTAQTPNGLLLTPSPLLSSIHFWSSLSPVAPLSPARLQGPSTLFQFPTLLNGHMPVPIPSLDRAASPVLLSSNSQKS
The conditions noted are these: protein: recombinant; tags: N-terminal GST; dsDNA, one strand shown. Summed up: as §1

Another assay deals with T7, FEV (Homo sapiens, UniProt Q99581 1-238).
T7 sequence: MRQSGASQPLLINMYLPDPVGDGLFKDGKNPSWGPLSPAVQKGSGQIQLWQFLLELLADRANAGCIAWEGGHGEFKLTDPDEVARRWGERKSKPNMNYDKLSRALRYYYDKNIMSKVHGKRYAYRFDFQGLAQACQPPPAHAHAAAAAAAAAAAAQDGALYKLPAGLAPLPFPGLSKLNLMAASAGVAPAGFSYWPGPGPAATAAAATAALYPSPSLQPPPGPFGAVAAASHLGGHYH
The conditions noted are these: protein: recombinant; tags: N-terminal GST; dsDNA, one strand shown. Summed up:
as §1

A further assay concerns the target ETV5 (Homo sapiens, UniProt P41161 1-510). The conditions noted are these: protein: recombinant; tags: N-terminal GST; dsDNA, one strand shown. The method in brief:
as §1

In the next assay the target is HSF1 (Homo sapiens, UniProt Q00613 1-529). The conditions noted are these: protein: recombinant; tags: N-terminal GST; chain copies: 3; dsDNA, one strand shown. The method in brief: as §1
Another assay addresses T8, SPIC (Homo sapiens, UniProt Q8N5J4 1-248).
T8 sequence: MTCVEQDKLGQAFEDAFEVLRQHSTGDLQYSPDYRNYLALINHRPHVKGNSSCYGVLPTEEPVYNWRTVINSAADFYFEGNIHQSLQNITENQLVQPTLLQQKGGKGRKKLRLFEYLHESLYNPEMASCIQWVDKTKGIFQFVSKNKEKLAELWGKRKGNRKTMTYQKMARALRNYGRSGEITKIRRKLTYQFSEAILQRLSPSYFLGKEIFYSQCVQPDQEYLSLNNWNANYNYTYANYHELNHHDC
The conditions noted are these: protein: recombinant; tags: N-terminal GST; dsDNA, one strand shown. The method in brief:
as §1

The target of the next assay is ELF4 (Homo sapiens, UniProt Q99607 1-663). The conditions noted are these: protein: recombinant; tags: N-terminal GST; dsDNA, one strand shown. Summed up: as §1
The target of a further assay is T9, ELK4 (Homo sapiens, UniProt P28324-2 1-405).
T9 sequence: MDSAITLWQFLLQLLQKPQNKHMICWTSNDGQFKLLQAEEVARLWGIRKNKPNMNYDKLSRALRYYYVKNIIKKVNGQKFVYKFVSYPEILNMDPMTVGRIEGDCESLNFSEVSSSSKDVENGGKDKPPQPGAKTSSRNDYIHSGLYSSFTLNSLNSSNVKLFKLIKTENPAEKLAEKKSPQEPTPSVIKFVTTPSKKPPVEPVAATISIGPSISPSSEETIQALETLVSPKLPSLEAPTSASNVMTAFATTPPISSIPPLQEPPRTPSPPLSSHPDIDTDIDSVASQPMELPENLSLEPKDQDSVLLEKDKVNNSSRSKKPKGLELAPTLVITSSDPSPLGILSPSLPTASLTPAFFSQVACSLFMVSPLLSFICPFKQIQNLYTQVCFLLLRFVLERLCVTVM
The conditions noted are these: protein: recombinant; tags: N-terminal GST; dsDNA, one strand shown. The method in brief:
as §1

Another assay addresses T10, ETV2 (Homo sapiens, UniProt O00321 1-342).
T10 sequence: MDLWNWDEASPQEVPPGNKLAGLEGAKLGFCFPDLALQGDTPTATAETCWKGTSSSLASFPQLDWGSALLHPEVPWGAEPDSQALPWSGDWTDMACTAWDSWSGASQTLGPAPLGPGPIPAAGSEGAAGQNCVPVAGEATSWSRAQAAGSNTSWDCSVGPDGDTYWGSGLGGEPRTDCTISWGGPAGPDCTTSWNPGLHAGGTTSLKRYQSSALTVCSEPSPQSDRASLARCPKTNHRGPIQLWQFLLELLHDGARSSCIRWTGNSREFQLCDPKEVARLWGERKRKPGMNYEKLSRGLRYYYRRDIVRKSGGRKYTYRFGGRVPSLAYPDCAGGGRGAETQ
The conditions noted are these: protein: recombinant; tags: N-terminal GST; dsDNA, one strand shown. The method in brief: as §1

The target in a further assay is T11, ELF3 (Homo sapiens, UniProt P78545 1-371).
T11 sequence: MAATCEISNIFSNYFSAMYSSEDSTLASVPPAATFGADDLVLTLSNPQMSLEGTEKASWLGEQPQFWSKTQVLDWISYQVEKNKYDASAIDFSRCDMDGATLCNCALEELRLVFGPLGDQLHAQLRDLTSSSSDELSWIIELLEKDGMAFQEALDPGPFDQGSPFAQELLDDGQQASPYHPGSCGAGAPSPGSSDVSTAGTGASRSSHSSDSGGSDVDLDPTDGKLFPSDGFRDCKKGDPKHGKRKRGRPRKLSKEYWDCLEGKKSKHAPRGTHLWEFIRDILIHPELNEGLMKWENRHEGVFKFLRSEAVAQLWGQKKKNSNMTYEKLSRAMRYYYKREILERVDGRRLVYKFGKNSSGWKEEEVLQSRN
The conditions noted are these: protein: recombinant; tags: N-terminal GST; dsDNA, one strand shown. The method in brief: as §1

In another assay the target is ETV1 (Homo sapiens, UniProt P50549 1-477). The conditions noted are these: protein: recombinant; tags: N-terminal GST; dsDNA, one strand shown. The method in brief:
as §1

SPIB, sequence (Q01892 whole entry): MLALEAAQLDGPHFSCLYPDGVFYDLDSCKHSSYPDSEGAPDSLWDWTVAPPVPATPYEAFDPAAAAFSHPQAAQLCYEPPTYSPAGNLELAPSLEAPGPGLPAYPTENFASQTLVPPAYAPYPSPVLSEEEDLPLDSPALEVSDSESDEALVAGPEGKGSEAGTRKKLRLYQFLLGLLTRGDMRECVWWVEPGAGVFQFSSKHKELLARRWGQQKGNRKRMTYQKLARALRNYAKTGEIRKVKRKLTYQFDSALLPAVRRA
ELF4, sequence (Q99607 whole entry): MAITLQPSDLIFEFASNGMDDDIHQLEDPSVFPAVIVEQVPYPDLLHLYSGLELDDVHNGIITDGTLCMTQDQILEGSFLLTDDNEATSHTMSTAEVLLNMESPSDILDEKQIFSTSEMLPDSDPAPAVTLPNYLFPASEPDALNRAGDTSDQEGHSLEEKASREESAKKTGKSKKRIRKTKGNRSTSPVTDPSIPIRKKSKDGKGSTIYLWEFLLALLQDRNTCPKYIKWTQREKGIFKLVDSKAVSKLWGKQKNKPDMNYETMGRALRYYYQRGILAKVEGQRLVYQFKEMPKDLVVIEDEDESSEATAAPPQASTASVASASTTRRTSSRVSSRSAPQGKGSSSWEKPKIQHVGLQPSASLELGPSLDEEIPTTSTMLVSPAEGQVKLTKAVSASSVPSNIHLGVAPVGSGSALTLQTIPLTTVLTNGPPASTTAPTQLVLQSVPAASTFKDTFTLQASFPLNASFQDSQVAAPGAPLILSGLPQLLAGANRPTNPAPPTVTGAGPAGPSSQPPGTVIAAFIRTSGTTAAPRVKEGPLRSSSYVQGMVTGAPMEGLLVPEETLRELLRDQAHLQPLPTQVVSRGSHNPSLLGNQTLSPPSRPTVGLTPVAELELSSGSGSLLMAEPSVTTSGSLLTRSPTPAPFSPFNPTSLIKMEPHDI
HSF1, sequence (Q00613 whole entry): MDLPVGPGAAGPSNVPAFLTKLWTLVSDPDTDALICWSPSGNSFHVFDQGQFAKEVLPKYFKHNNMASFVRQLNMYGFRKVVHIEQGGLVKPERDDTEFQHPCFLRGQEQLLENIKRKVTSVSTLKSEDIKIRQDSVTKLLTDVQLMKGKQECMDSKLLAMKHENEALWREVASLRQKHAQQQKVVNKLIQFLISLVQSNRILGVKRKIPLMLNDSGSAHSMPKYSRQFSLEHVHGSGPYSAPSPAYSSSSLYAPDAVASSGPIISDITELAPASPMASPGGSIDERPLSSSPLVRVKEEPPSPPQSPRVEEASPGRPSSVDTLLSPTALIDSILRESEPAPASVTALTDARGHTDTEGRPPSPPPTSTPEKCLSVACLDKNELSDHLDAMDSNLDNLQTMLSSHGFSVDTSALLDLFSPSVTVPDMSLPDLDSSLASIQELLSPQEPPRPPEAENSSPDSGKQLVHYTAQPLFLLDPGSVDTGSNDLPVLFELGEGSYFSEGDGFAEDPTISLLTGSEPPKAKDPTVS
ETV1, sequence (P50549 whole entry): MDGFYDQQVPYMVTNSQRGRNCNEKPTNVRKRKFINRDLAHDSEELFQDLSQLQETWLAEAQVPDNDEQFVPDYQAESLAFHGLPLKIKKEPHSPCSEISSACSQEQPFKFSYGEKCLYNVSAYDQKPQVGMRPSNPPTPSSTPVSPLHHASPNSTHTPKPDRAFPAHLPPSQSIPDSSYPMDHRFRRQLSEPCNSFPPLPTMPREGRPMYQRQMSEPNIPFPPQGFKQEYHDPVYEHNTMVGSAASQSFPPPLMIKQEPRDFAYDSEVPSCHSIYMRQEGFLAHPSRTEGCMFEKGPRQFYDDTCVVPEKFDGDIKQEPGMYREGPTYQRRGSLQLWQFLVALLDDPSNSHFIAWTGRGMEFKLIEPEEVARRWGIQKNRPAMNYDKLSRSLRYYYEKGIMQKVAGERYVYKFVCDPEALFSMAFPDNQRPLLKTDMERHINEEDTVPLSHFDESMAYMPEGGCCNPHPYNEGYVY
ETV5, sequence (P41161 whole entry): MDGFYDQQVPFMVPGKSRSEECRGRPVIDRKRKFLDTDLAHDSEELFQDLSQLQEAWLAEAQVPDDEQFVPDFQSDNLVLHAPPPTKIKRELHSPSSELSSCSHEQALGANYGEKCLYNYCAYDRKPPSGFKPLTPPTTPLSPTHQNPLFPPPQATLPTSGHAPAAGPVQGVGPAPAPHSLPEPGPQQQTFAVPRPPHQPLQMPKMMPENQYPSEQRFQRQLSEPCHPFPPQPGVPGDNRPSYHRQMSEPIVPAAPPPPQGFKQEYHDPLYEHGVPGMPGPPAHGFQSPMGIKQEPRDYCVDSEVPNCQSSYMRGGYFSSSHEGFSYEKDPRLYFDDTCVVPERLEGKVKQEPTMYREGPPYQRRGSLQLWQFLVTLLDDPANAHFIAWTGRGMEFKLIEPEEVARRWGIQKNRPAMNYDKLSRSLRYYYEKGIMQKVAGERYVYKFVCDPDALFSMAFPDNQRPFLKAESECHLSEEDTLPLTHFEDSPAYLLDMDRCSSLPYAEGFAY
ELF1, sequence (P32519 whole entry): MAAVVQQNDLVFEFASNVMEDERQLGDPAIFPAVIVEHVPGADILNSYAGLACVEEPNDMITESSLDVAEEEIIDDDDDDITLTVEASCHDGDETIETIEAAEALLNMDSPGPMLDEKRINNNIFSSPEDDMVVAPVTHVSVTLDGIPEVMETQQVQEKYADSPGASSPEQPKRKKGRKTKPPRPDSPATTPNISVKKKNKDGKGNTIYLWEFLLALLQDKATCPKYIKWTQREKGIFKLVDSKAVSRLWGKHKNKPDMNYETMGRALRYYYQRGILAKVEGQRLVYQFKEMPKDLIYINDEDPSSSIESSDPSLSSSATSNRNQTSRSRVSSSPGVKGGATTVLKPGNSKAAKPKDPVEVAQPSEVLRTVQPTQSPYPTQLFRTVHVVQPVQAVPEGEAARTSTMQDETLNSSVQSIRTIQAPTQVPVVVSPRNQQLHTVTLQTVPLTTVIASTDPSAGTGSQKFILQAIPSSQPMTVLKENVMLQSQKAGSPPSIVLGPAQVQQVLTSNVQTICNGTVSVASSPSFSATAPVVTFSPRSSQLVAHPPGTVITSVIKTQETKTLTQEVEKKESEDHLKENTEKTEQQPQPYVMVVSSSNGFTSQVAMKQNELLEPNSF

Turning to TGGCAC, the binding signal was 1.19 fold enrichment (6-mer frequency, TF over GST control) with FLI1; 1.23 fold enrichment (6-mer frequency, TF over GST control) in the assay with ELK1; 1.15 fold enrichment (6-mer frequency, TF over GST control) with GABPA; 1.27 fold enrichment (6-mer frequency, TF over GST control) in the assay with ERG; 1.09 fold enrichment (6-mer frequency, TF over GST control) with ELF1; 1.26 fold enrichment (6-mer frequency, TF over GST control) with EHF. Also, the binding signal with SPI1 is 1.14 fold enrichment (6-mer frequency, TF over GST control); with SPIB, 1.18 fold enrichment (6-mer frequency, TF over GST control); with ELK3, 1.17 fold enrichment (6-mer frequency, TF over GST control); in the assay with FEV, 1.31 fold enrichment (6-mer frequency, TF over GST control); with ETV5, 1.18 fold enrichment (6-mer frequency, TF over GST control); with HSF1 it was 1.03 fold enrichment (6-mer frequency, TF over GST control). The binding signal in the assay with SPIC is 1.24 fold enrichment (6-mer frequency, TF over GST control); with ELF4, 1.25 fold enrichment (6-mer frequency, TF over GST control); with ELK4, 1.12 fold enrichment (6-mer frequency, TF over GST control); with ETV2, 1.24 fold enrichment (6-mer frequency, TF over GST control); with ELF3, 1.18 fold enrichment (6-mer frequency, TF over GST control); in the assay with ETV1 it was 1.11 fold enrichment (6-mer frequency, TF over GST control).

The values above are taken from publication PMC7862700, “An all-to-all approach to the identification of sequence-specific readers for epigenetic DNA modifications on cytosine”.
